Source: PubChem BioAssay AID463173 (ICCB-Longwood Screening Facility, Harvard Medical School, 2010)
Hit rate of the full screen: of about 52,000 compounds, about 4,300 (8.3%) were called active. What follows is part of a selection rich in actives, with near analogues and random picks from the rest. Values without a mark were called inactive. Cut-off read from the data, not from the text of the source: active = survival mostly below about 52% (no sharp cut-off); inactive = mostly above about 56%.

These molecules were tested on DeltatarO mutant (assay: S. aureus survival, RN4220 and DeltatarO strains – OD600, teichoic acid synthesis inhibitors, primary screen (AID 463173)). Conditions: S. aureus RN4220 wild type/DeltatarO growth, OD600, 18 h, hits give low values, screened at 18.75 µg/mL (by protocol).

Point of comparison: `Cc1cccc(N(C(=O)c2csnn2)C(C(=O)NC2CCCCC2)c2ccco2)c1` (stereo unspecified), survival 87%. Against it:
- CCNC(=O)c1ccc(NC(=O)N2CCCCc3ccccc32)cc1 — higher, 102%
- COc1ccc(C(=O)N(c2ccc(OC)cc2)S(=O)(=O)c2ccc3c(c2)n(C)c(=O)n3C)cc1 — lower, 84%
- CCOc1ccc(N(C(=O)c2ccc(C)cc2)S(=O)(=O)c2ccc3c(c2)n(C)c(=O)n3C)cc1 — lower, 45%
- CCOc1ccc(N(C(=O)c2ccccc2F)S(=O)(=O)c2ccc3c(c2)n(C)c(=O)n3C)cc1 — lower, 47%
- COc1ccc(N(C(=O)c2ccccc2)S(=O)(=O)c2ccc3c(c2)n(C)c(=O)n3C)cc1 — higher, 89%
- CCOc1ccc(NC(=O)CCS(=O)(=O)c2ccc3c(c2)n(C)c(=O)c(=O)n3C)cc1 — the same, 87%
- CCCCCC(=O)N(c1ccc(OCC)cc1)S(=O)(=O)c1ccc2c(c1)n(C)c(=O)n2C — higher, 111%
- CCc1nc2ccc(C(=O)N3CCN(c4cccc(OC)c4)CC3)cc2nc1CC — lower, 83%
- CC(C)c1cnc2c(c1SCC(=O)Nc1cccc([N+](=O)[O-])c1)c(=O)n(C)c(=O)n2C — lower, 69%
- CC1CCN(S(=O)(=O)c2ccc3c(c2)N(CC(=O)N2CCN(c4ccc(Cl)cc4)CC2)C(=O)CO3)CC1 — lower, 62%
- Cc1ccc(-c2nnc(SCC(=O)NCCC(C)C)nc2-c2ccc(C)cc2)cc1 — higher, 104%
- Cc1cc(C)cc(NC(=O)CSc2nccn2C2CCCC2)c1 — higher, 94%
- COc1ccc(-n2nnnc2C2CCN(S(=O)(=O)c3ccc(C)cc3)CC2)cc1 — higher, 99%
- CCCCN1C(=O)C(O)(c2c[nH]c3ccccc23)c2cc(Br)ccc21 (stereo unspecified) — lower, 50%
- O=C1N(Cc2ccccc2)c2ccc(Cl)cc2C1(O)c1c[nH]c2ccccc12 (stereo unspecified) — lower, 66%
- Cc1ccc(C)c(CN2C(=O)C(O)(c3c[nH]c4ccccc34)c3ccccc32)c1 (stereo unspecified) — higher, 142%
- O=C1N(Cc2ccccc2)c2ccccc2C1(O)c1c[nH]c2ccccc12 (stereo unspecified) — lower, 55%
- O=C1N(Cc2ccccc2Cl)c2ccccc2C1(O)c1c[nH]c2ccccc12 (stereo unspecified) — lower, 64%
- CC(C)N1C(=O)C(O)(c2c[nH]c3ccccc23)c2ccccc21 (stereo unspecified) — higher, 129%
- CCc1ccccc1NC(=O)Nc1c[nH]c(=O)[nH]c1=O — lower, 75%
- c1ccc(Nc2c(-c3ccccc3)nc3ncccn23)cc1 — lower, 81%
- O=C(OCc1cc(=O)n2nc(-c3cccs3)sc2n1)c1ccccc1 — lower, 65%
- CCc1nn(CC(=O)NCCCc2ccccc2)c(=O)c2cc3ccccc3n12 — higher, 90%
- C/C(=N\NC(N)=O)C1CC(Cc2ccccc2)C(=O)O1 (stereo unspecified) — lower, 57%
- Cc1ccc(-c2nc3ccccc3n3c(-c4ccccc4)c4c(=O)n(C)c(=O)n(C)c4c23)cc1 — higher, 97%
- COc1ccc(Br)cc1CNC(=O)C1CCCCN1S(=O)(=O)c1ccc(F)cc1 (stereo unspecified) — lower, 81%
- O=C(NCCO)C(=O)NCC(c1ccc2c(c1)OCO2)N1CCOCC1 (stereo unspecified) — lower, 75%
- COc1cccc(C(=O)NCC(c2ccc3c(c2)OCO3)N2CCN(C)CC2)c1 (stereo unspecified) — higher, 112%
- COc1ccc(CNC(=O)C(=O)NCC(c2ccc3c(c2)OCO3)N2CCOCC2)cc1 (stereo unspecified) — higher, 99%
- CC(C)(C)CC(=O)NCC(c1ccc2c(c1)OCO2)N1CCOCC1 (stereo unspecified) — lower, 80%
- COc1ccc(CCNC(=O)C(=O)NCC(c2ccc3c(c2)OCO3)N2CCOCC2)cc1OC (stereo unspecified) — lower, 69%
- CCOc1ccc(C(=O)NCC(c2ccc3c(c2)OCO3)N2CCN(C)CC2)cc1 (stereo unspecified) — lower, 78%
- CN(C)CCCNC(=O)C(=O)NCC(c1ccc2c(c1)OCO2)N1CCOCC1 (stereo unspecified) — higher, 106%
- CNC(=O)C(=O)NCC(c1ccc2c(c1)OCO2)N1CCOCC1 (stereo unspecified) — higher, 89%
- CC1=C(C(=O)Nc2cccc(C(F)(F)F)c2)C(c2ccccc2)n2ncnc2N1 (stereo unspecified) — higher, 103%
- COc1ccc(CN2C3CCCC2CC(NC(=O)NC2CCCCC2)C3)cc1 (stereo unspecified) — lower, 85%
- Cc1ccc(F)cc1NC(=O)CCc1c(C)nn(-c2ccc(N3CCCC3)nn2)c1C — lower, 78%
- CCOc1ccc(C(C(=O)NC2CCCC2)N(Cc2ccco2)C(=O)Cn2nnc3ccccc32)cc1OC (stereo unspecified) — higher, 110%
- COc1ccc(-c2cccc(NS(=O)(=O)c3cc(C)ccc3OC)c2)nn1 — higher, 122%
- Nc1c(-c2nc(-c3ccc(Cl)cc3)cs2)c2ccccn2c1C(=O)c1ccc2c(c1)OCO2 — higher, 101%
- CC1CCCCN1C(=O)CSc1nnc2c3ccccc3n(CC(=O)O)c2n1 (stereo unspecified) — higher, 97%
- CCOC(=O)c1c(C)[nH]c(C)c1S(=O)(=O)N1CCCC(C(=O)Nc2cc(C)ccc2C)C1 (stereo unspecified) — lower, 83%
- COCCCNC(=O)C(=O)NCC(c1ccc2c(c1)OCO2)N1CCOCC1 (stereo unspecified) — higher, 95%
- CN(C)CCNC(=O)C(=O)NCC(c1ccc2c(c1)OCO2)N1CCOCC1 (stereo unspecified) — lower, 69%

In the case of `CCOc1ccc(N(CC(=O)OC)S(=O)(=O)c2ccc3c(c2)n(C)c(=O)c(=O)n3C)cc1`, the survival is reported as 46% (active).
`CCOc1ccc(N(C(=O)c2ccc(OC)cc2)S(=O)(=O)c2ccc3c(c2)n(C)c(=O)n3C)cc1` was tested, and the survival was 37% (active).
`CCOc1ccc(N(C(=O)c2ccc(Cl)cc2)S(=O)(=O)c2ccc3c(c2)n(C)c(=O)n3C)cc1` was tested, and the survival was 37% (active).
With `Cc1ccc(CN2C(=O)C(O)(c3c[nH]c4ccccc34)c3cc(Cl)ccc32)cc1` (stereo unspecified) the survival was -3% (active).
In the case of `Cc1ccccc1CN1C(=O)C(O)(c2c[nH]c3ccccc23)c2cc(Cl)ccc21` (stereo unspecified), the survival is reported as -2% (active).
For `CCN1C(=O)C(O)(c2c[nH]c3ccccc23)c2cc(Br)ccc21` (stereo unspecified), the survival was 55% (active).
With `CC(C)(C)C(=O)NCC(c1ccc2c(c1)OCO2)N1CCOCC1` (stereo unspecified) the survival was 0% (active).
For `COc1ccc(CCNC(=O)C(=O)NCC(c2ccc3c(c2)OCO3)N2CCOCC2)cc1` (stereo unspecified), the survival was 32% (active).
With `COc1ccc(C(=O)NCC(c2ccc3c(c2)OCO3)N2CCN(C)CC2)cc1` (stereo unspecified) the survival was 47% (active).
For `O=C(NCCCO)C(=O)NCC(c1ccc2c(c1)OCO2)N1CCOCC1` (stereo unspecified), the survival was 37% (active).
`COCCNC(=O)C(=O)NCC(c1ccc2c(c1)OCO2)N1CCOCC1` (stereo unspecified) was tested, and the survival was 0% (active).
